{"source": "PubChem BioAssay AID651658", "about": "(Broad Institute, 2012)", "note": "Several values for one entry are separate records, joined by “and”; a condition that tells them apart may be missing. Equal entries are not always repeated. About 5,100 (1.5%) of roughly 340,000 compounds were called active.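 How the source made its calls: active means mean Tm shift, scaled 0 neutral to 100 positive control, at about 1.3% or above, every replicate too (limit read from the data); inconclusive means no clear call, values can overlap the other calls; inactive means the rest.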 The full list was thinned out, with actives kept by preference.", "data": [{"target": "Fibroblast growth factor 22 (Homo sapiens) (UniProt Q9HCT0)", "sequence (Q9HCT0 whole entry, looked up)": "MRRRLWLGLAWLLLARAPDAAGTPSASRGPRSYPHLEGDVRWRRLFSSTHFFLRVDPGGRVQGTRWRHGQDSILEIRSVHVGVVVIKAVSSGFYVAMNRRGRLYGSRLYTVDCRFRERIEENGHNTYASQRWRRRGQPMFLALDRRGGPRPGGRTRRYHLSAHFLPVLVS", "assay": "FGF22 ligand-induced thermal stabilization – biophysical, thermal shift, single point, FGF22 synaptogenesis inhibitor project, primary screen (AID 651658)", "conditions": "recombinant FGF22 thermal shift, SYPRO orange fluorescence; at 9.99 µM; hits give high values; percent of sucrose octasulfate shift, DMSO zero", "values": [{"smiles": "Cc1cc(C)n(-c2nnc(N3CCN(c4ccccc4)CC3)nn2)n1", "activity (Tm shift, normalised)": "0.536% (inactive)"}, {"smiles": "CCc1cc(-c2n[nH]c(=S)n2CC(C)C)cs1", "activity (Tm shift, normalised)": "-0.833% (inactive)"}, {"smiles": "O=C(c1ccc(F)cc1)N1CC2(C1)[C@H](c1ccccc1)[C@@H](CO)N2Cc1ccccn1", "activity (Tm shift, normalised)": "-0.271% (inactive)"}, {"smiles": "C[C@@H]1CCCCO[C@@H](CN(C)Cc2ccncc2)[C@H](C)CN([C@H](C)CO)C(=O)c2cc(NC(=O)Cc3ccccc3)ccc2O1", "activity (Tm shift, normalised)": "25.7% (active)"}, {"smiles": "CN1C(=O)c2cc(NC(=O)c3cccc(F)c3)ccc2OC[C@@H]2O[C@@H](CC(=O)NCC3CCCCC3)CC[C@H]21", "activity (Tm shift, normalised)": "-0.226% (inactive) and -0.131% (inactive)"}, {"smiles": "COCC(=O)Nc1ccc2c(c1)[C@H]1C[C@@H](CC(=O)NCc3ccccc3F)O[C@H](CO)[C@H]1O2", "activity (Tm shift, normalised)": "-0.327% (inactive)"}, {"smiles": "O=C(Cn1cnc2c(OCc3ccccc3)ncnc21)NCCCn1ccnc1", "activity (Tm shift, normalised)": "43.3% (active)"}, {"smiles": "N#C[C@@H]1[C@@H](c2ccccc2)[C@@H](CO)N1C(=O)c1cc(Cl)cc(Cl)c1", "activity (Tm shift, normalised)": "-0.146% (inactive)"}, {"smiles": "O=C(C[C@@H]1CC[C@@H]2[C@H](COC[C@@H](O)CN2Cc2ccccc2)O1)NCCc1ccccc1", "activity (Tm shift, normalised)": "-0.247% (inactive)"}, {"smiles": "C/C=C/c1ccc([C@@H]2[C@@H](CO)N(C(=O)c3ccccc3)C23CN(C(C)=O)C3)cc1", "activity (Tm shift, normalised)": "-0.191% (inactive)"}, {"smiles": "C[C@H](CO)N1C[C@H](C)[C@@H](CN(C)Cc2cccnc2)Oc2cc(C#CC3CC3)ccc2S1(=O)=O", "activity (Tm shift, normalised)": "-0.495% (inactive)"}, {"smiles": "O=C(OCc1cc(=O)n2ccsc2n1)C1(c2ccc(Cl)cc2)CC1", "activity (Tm shift, normalised)": "0.39% (inactive)"}, {"smiles": "COc1ccc(OCCCn2cccc2/C=C2/C(=N)N3OC(C)=CC3=NC2=O)cc1", "activity (Tm shift, normalised)": "43.6% (active)"}, {"smiles": "Oc1ccc(-c2nnc(Nc3ccccc3)c3ccccc23)cc1", "activity (Tm shift, normalised)": "0.298% (inactive)"}, {"smiles": "C[C@@H]1CCCCO[C@@H](CN(C)Cc2ccc(C(=O)O)cc2)[C@@H](C)CN([C@@H](C)CO)C(=O)c2cc(NC(=O)Nc3ccc(C(F)(F)F)cc3)ccc2O1", "activity (Tm shift, normalised)": "10.4% (active)"}, {"smiles": "Cc1ccc(SC(C)C(=O)NCc2ccc(F)cc2)cc1", "note": "(centres undefined)", "activity (Tm shift, normalised)": "43.3% (active)"}, {"smiles": "C[C@H](CO)N1C[C@H](C)[C@H](CN(C)C(=O)NC2CCCCC2)Oc2c(NC(=O)c3nc4ccccc4s3)cccc2C1=O", "activity (Tm shift, normalised)": "-0.035% (inactive)"}, {"smiles": "O=C(OCc1cc(Cl)ccc1OC(F)F)c1cccnc1", "activity (Tm shift, normalised)": "43.6% (active)"}, {"smiles": "CN1CCN(C(=O)c2ccc(-c3ccc(Br)cc3)o2)CC1", "activity (Tm shift, normalised)": "-0.078% (inactive)"}, {"smiles": "CN1C(=O)c2cc(NC(=O)c3ccc4c(c3)OCO4)ccc2OC[C@@H]2O[C@H](CC(=O)O)CC[C@H]21", "activity (Tm shift, normalised)": "0.218% (inactive)"}, {"smiles": "CCc1ccccc1NC(=O)CN1CCN(C(=O)c2cc(C3CC3)nn2-c2ccccc2)CC1", "activity (Tm shift, normalised)": "44.1% (active)"}, {"smiles": "O=C(COC(=O)c1ccc2c(c1)OCCO2)NCc1ccccc1Cl", "activity (Tm shift, normalised)": "-0.43% (inactive)"}, {"smiles": "Cn1c(=O)cc(OCC(=O)N2CCN(c3ccccc3F)CC2)c2ccccc21", "activity (Tm shift, normalised)": "44% (active)"}, {"smiles": "Cc1ccc(S(=O)(=O)NCC[C@H]2CC[C@H](NC(=O)c3ccccn3)[C@@H](CO)O2)cc1", "activity (Tm shift, normalised)": "-0.462% (inactive)"}, {"smiles": "COc1ccc(CNC(=O)CN2C(=O)c3ccccc3S2(=O)=O)cc1", "activity (Tm shift, normalised)": "0.05% (inactive)"}, {"smiles": "CCOc1c(OC)cccc1C(=O)NCC1(c2ccccc2)CCCC1", "activity (Tm shift, normalised)": "-0.318% (inactive)"}, {"smiles": "C[C@@H]1CCCCO[C@H](CN(C)S(=O)(=O)c2ccc(Cl)cc2)[C@H](C)CN([C@@H](C)CO)C(=O)c2cc(NS(=O)(=O)c3cn(C)cn3)ccc2O1", "activity (Tm shift, normalised)": "-0.295% (inactive)"}, {"smiles": "COc1ccccc1C(=O)Nc1ccccc1C(=O)Nc1ccccc1", "activity (Tm shift, normalised)": "-0.098% (inactive)"}, {"smiles": "COc1ccc2c3c([nH]c2c1)[C@H](CO)N(C(=O)c1ccccc1)CC31CCN(S(=O)(=O)c2cccs2)CC1", "activity (Tm shift, normalised)": "-0.133% (inactive)"}, {"smiles": "C/C=C/c1ccc([C@@H]2[C@H](CO)N(CC3CCOCC3)C23CN(S(=O)(=O)CC)C3)cc1", "activity (Tm shift, normalised)": "-0.282% (inactive)"}, {"smiles": "CC(C)NC(=O)Nc1ccc2c(c1)C(=O)N([C@H](C)CO)C[C@@H](C)[C@@H](CN(C)Cc1ccncc1)O2", "activity (Tm shift, normalised)": "0.001% (inactive)"}, {"smiles": "CCS(=O)(=O)N[C@@H]1CC[C@@H](CC(=O)NCC2CC2)O[C@H]1CO", "activity (Tm shift, normalised)": "0.034% (inactive)"}, {"smiles": "COc1ccccc1C(=O)c1ccccc1C(=O)c1ccccc1", "activity (Tm shift, normalised)": "43.7% (active)"}, {"smiles": "O=C(NCCO)c1cccc(-c2cccc3nccn23)c1", "activity (Tm shift, normalised)": "-0.228% (inactive)"}, {"smiles": "CC(Sc1nncn1C)C(=O)Nc1cc(C(F)(F)F)ccc1N1CCOCC1", "note": "(centres undefined)", "activity (Tm shift, normalised)": "43% (active)"}, {"smiles": "C[C@@H](O)C#Cc1ccc([C@H]2[C@H](CO)N3CCCCN(C(=O)c4ccc(F)cc4)C[C@@H]23)cc1", "activity (Tm shift, normalised)": "0.261% (inactive)"}, {"smiles": "Cc1ccc(NC(=O)Nc2cccnc2)cc1", "activity (Tm shift, normalised)": "1.35% (active)"}, {"smiles": "CCC(=O)N1[C@@H](CO)[C@@H](c2ccccc2)C12CN(C(=O)Cc1ccccc1)C2", "activity (Tm shift, normalised)": "-0.201% (inactive)"}, {"smiles": "C[C@@H]1CN([C@@H](C)CO)S(=O)(=O)c2ccc(C#C[C@@H](C)O)cc2O[C@@H]1CN(C)C(=O)CN(C)C", "activity (Tm shift, normalised)": "-0.212% (inactive)"}, {"smiles": "O=C(NN1C(=O)C2C3C=CC(O3)C2C1=O)c1ccccc1", "note": "(centres undefined)", "activity (Tm shift, normalised)": "1.65% (active)"}, {"smiles": "Cc1ccc(S(=O)(=O)N[C@H]2CCC[C@@H]2O)cc1", "activity (Tm shift, normalised)": "-0.275% (inactive)"}, {"smiles": "CNC(=O)C[C@@H]1CC[C@@H]2[C@@H](COc3ccc(NC(=O)c4ccc5c(c4)OCO5)cc3C(=O)N2C)O1", "activity (Tm shift, normalised)": "-0.015% (inactive)"}, {"smiles": "CN1[C@H](C(=O)N2CCc3ccccc3C2)[C@@H](CO)[C@@H]2Cn3c(ccc(-c4cncnc4)c3=O)[C@@H]21", "activity (Tm shift, normalised)": "0.086% (inactive)"}, {"smiles": "O=C(C[C@@H]1C[C@@H]2c3cc(NC(=O)Nc4ccc(C(F)(F)F)cc4)ccc3O[C@@H]2[C@@H](CO)O1)NCCc1ccccc1", "activity (Tm shift, normalised)": "0.083% (inactive)"}, {"smiles": "CCC1([N+](=O)[O-])COC(c2ccc(C(C)C)cc2)OC1", "note": "(centres undefined)", "activity (Tm shift, normalised)": "0.068% (inactive)"}, {"smiles": "Fc1ccc(-c2ccc(NCCN3CCOCC3)nn2)cc1", "activity (Tm shift, normalised)": "-0.028% (inactive)"}, {"smiles": "O=C(C[C@H]1CC[C@H]2[C@@H](COC[C@@H](O)CN2S(=O)(=O)c2cccc(Cl)c2)O1)NC1CCCC1", "activity (Tm shift, normalised)": "-0.093% (inactive)"}, {"smiles": "N#C[C@@H]1[C@@H](c2ccccc2)[C@@H](CO)N1C(=O)Cc1ccccc1", "activity (Tm shift, normalised)": "-0.224% (inactive)"}, {"smiles": "N#Cc1cc([N+](=O)[O-])ccc1NC(=O)COC(=O)c1cnccn1", "activity (Tm shift, normalised)": "-0.067% (inactive)"}, {"smiles": "COc1ccc2c3c([nH]c2c1)[C@H](CO)N(C(=O)c1ccccc1)CC31CN(C(=O)Nc2cccc(F)c2)C1", "activity (Tm shift, normalised)": "0.15% (inactive)"}, {"smiles": "Cn1cc(-c2ccccc2)cc(C#N)c1=O", "activity (Tm shift, normalised)": "0.065% (inactive)"}, {"smiles": "Cc1ccc(C(=O)NC(=S)Nc2ccc(N3CCOCC3)cc2)cc1", "activity (Tm shift, normalised)": "-0.25% (inactive)"}, {"smiles": "CCOc1ccc(/C=C(/NC(=O)c2ccccc2)C(=O)NCCC(=O)O)cc1", "activity (Tm shift, normalised)": "43.7% (active)"}, {"smiles": "Cc1ccccc1NC(=S)NNC(=O)c1cccc(Br)c1", "activity (Tm shift, normalised)": "43.6% (active)"}, {"smiles": "Cc1cccc(C)c1NC(=O)CNC(=O)C1CCCC1", "activity (Tm shift, normalised)": "-0.023% (inactive)"}, {"smiles": "Cc1ccc(NC(=O)C(c2ccccc2)N2CCN(C(=O)c3ccco3)CC2)cc1", "note": "(centres undefined)", "activity (Tm shift, normalised)": "-0.162% (inactive)"}, {"smiles": "CCC(C)N(C(=O)COC(=O)c1nc(Cl)ccc1Cl)C1CCS(=O)(=O)C1", "note": "(centres undefined)", "activity (Tm shift, normalised)": "0.546% (inactive)"}, {"smiles": "COc1ccc(C(=O)OCc2cc(=O)n3ccsc3n2)cc1F", "activity (Tm shift, normalised)": "44% (active)"}, {"smiles": "O=C(Nc1ccncc1)Nc1ccc(F)cc1", "activity (Tm shift, normalised)": "0.093% (inactive)"}, {"smiles": "Cn1c(=O)n(C)c2cc(S(=O)(=O)Nc3ccc(F)cc3)ccc21", "activity (Tm shift, normalised)": "-0.198% (inactive)"}, {"smiles": "CCN(CC(=O)Nc1cccc(S(N)(=O)=O)c1)Cc1nc2ccccc2c(=O)[nH]1", "activity (Tm shift, normalised)": "42.3% (inactive)"}, {"smiles": "C/C(=N/OC(=O)c1ccc(Br)cc1)c1ccc(C)cc1", "activity (Tm shift, normalised)": "0.152% (inactive)"}, {"smiles": "CCOc1ccc(CN2CCN(CCCc3ccccc3)C(CCO)C2)cc1", "note": "(centres undefined)", "activity (Tm shift, normalised)": "-0.164% (inactive)"}, {"smiles": "COc1ccc(CNC(=O)CCN2C(=O)c3ccccc3C2=O)cc1", "activity (Tm shift, normalised)": "-0.249% (inactive)"}, {"smiles": "Cc1noc(C)c1NC(=O)Nc1ccc2c(c1)C(=O)N([C@H](C)CO)C[C@@H](C)[C@@H](CN(C)S(=O)(=O)c1ccc(Cl)cc1)OCCCC[C@H](C)O2", "activity (Tm shift, normalised)": "-0.533% (inactive)"}, {"smiles": "COc1ccc2c3c([nH]c2c1)[C@@H](CO)N(C(=O)Nc1cccc(F)c1)CC31CCN(S(=O)(=O)c2ccccc2)CC1", "activity (Tm shift, normalised)": "-0.126% (inactive)"}, {"smiles": "N#C/C(=C/c1ccc(N2CCCCC2)o1)C(=O)NCCc1c[nH]c2ccccc12", "activity (Tm shift, normalised)": "-0.174% (inactive)"}, {"smiles": "Cc1ccc(S(=O)(=O)N(C)C[C@@H]2Oc3c(NC(=O)c4nc5ccccc5s4)cccc3C(=O)N([C@H](C)CO)C[C@@H]2C)cc1", "activity (Tm shift, normalised)": "-0.725% (inactive)"}, {"smiles": "C[C@@H]1CN([C@H](C)CO)C(=O)Cc2cc(NC(=O)Nc3cccc4ccccc34)ccc2O[C@H]1CN(C)C(=O)Nc1ccc2c(c1)OCO2", "activity (Tm shift, normalised)": "-0.447% (inactive)"}, {"smiles": "CCSc1nc2sc3c(c2c(=O)[nH]1)CC(C)(C)OC3", "activity (Tm shift, normalised)": "-0.053% (inactive)"}, {"smiles": "C[C@@H]1CN([C@H](C)CO)C(=O)c2cc(N(C)C)ccc2O[C@@H]1CN(C)S(C)(=O)=O", "activity (Tm shift, normalised)": "-0.284% (inactive)"}, {"smiles": "Cc1ccc(-c2ccc3c(c2)O[C@H](CN(C)C(=O)Nc2ccc(C(F)(F)F)cc2)[C@@H](C)CN([C@H](C)CO)S3(=O)=O)cc1", "activity (Tm shift, normalised)": "0.037% (inactive)"}, {"smiles": "CC=Cc1ccc2n(c1=O)C[C@@H]1[C@@H](CO)[C@H](C(=O)N[C@H](C)c3ccccc3)N(C(=O)c3cnccn3)[C@H]21", "note": "(mixture of isomers)", "activity (Tm shift, normalised)": "-0.323% (inactive)"}, {"smiles": "C[C@H](CO)N1C[C@H](C)[C@@H](CN(C)S(=O)(=O)c2cn(C)cn2)Oc2ccc(N(C)C)cc2CC1=O", "activity (Tm shift, normalised)": "0.089% (inactive)"}]}]}
